Source: PubChem BioAssay (National Center for Advancing Translational Sciences (NCATS))
HTT cytoprotect = qHTS Multiplex Assay to Identify Dual Action Probes in a Cell Model of Huntington: Cytoprotection (ATP); PC12 HTT-Q103 induced, cytoprotection, ATP luminescence, 40 h; Potency, µM (titrated, usually from 56.4 µM), for the others: cytoprotection (ATP increase), hits mostly activators; 230,000 tested, 0.14% active; AID 1471, 2008; active means well fitted curve in the direction sought with a large enough effect; inconclusive means small, poorly fitted or top-dose-only effect, or another doubt; inactive means no such curve, though single readings can be large; an effect the other way counts as inactive or inconclusive; further: % of control where 0% means no effect; nearly all actives have a fitted effect of over 45% in size
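Rat PC12, Q103 Htt exon1-GFP fusion, ecdysone promoter; tebufenozide inducer 100 nM final; compound titration; qHTS, 1500 cells/well; ATPlite luminescent read.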
LMNA splice mod = qHTS Assay for Modulators of Lamin A Splicing. Potency, µM (titrated, usually from 46.1 µM), for inactives: top-dose ratio change, negative = inhibition, actives largely listed as inhibitors. 200,000 tested, 0.01% active. HeLa LMNA splicing GFP/RFP minigene ratio, 48 h; active means well fitted inhibition curve with a large enough effect in the signal ratio, with a control signal flat, not every such curve was filed as active; inconclusive means small, poorly fitted or top-dose-only effect, or effect the other way, or a change in a side signal; the % refers to the signal ratio; further: on the % scale 0 is the no-effect control and ±100 the full control effect
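S3 HeLa cells stably expressing lamin A-EGFP splicing minigene plus DsRed2, 600 cells/well, 48 h compound exposure at 37C. Laser-scanning cytometry; analysed as GFP (500-530 nm)/RFP (575-640 nm) total intensity ratio; 0.5% DMSO vehicle.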
HPGD inh = qHTS Assay for Inhibitors of HPGD (15-Hydroxyprostaglandin Dehydrogenase); 15-hydroxyprostaglandin dehydrogenase [NAD(+)] (Homo sapiens), P15428; purified HPGD, NADH fluorescence kinetic, PGE2 substrate; Potency, µM, inactives show top-dose activity change, negative = inhibition, actives largely listed as inhibitors; 150,000 tested, 4.3% active; AID 894, 2007; further: on the % scale 0 is the no-effect control and ±100 the full control effect
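NADH formation kinetics: reaction with 30 uM PGE2 and 1 mM NAD+ (final), 20 nM enzyme, Tris-HCl pH 8 with Tween 20, after 15 min compound preincubation at room temperature. Fluorescence change, last versus first of five reads.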
ALDH1A1 inh = qHTS Assay for Inhibitors of Aldehyde Dehydrogenase 1 (ALDH1A1); 220,000 tested, 7.3% active; Purified ALDH1A1, NADH fluorescence, propionaldehyde substrate; Potency, µM (highest dose often 75.3 µM), for the others: top-dose activity, negative = inhibition, actives largely listed as inhibitors; Aldehyde dehydrogenase 1A1 (Homo sapiens), P00352; AID 1030, 2008;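 further: plate controls were no enzyme wells and a reference inhibitor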
Target sequence (P00352 whole entry, looked up): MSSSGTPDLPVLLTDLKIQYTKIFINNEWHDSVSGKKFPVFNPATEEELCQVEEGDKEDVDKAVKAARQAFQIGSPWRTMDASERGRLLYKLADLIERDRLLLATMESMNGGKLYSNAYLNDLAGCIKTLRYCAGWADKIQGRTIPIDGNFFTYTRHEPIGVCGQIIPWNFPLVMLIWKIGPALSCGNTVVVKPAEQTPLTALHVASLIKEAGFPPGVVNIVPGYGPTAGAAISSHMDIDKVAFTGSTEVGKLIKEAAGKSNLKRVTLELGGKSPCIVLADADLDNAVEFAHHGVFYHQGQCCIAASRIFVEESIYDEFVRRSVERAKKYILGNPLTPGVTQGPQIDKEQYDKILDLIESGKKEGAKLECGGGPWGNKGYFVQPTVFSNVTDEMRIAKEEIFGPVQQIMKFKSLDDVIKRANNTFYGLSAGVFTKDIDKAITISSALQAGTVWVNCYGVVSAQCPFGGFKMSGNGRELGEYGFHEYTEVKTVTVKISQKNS
HTT aggregate = qHTS Multiplex Assay to Identify Dual Action Probes in a Cell Model of Huntington: Aggregate Formation (GFP). PC12 HttQ103-GFP aggregates, Acumen cytometry, 40 h. Potency, µM (top dose mostly 46.1 µM), without a hit: at the top dose activity change, negative = inhibition, usual class: inhibitors. 220,000 tested, 1.1% active; active means well fitted curve in the direction sought with a large enough effect; inconclusive means small, poorly fitted or top-dose-only effect, or another doubt; inactive means no such curve, though single readings can be large; an effect the other way counts as inactive or inconclusive; further: on the % scale 0 is the no-effect control and ±100 the full control effect; nearly all actives have a fitted effect of over 60% in size
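PC12 cells stably carrying ecdysone-inducible HTT exon 1 Q103–GFP were induced with tebufenozide (100 nM final) and treated with library compounds in titration. GFP aggregates in lysates were counted by laser scanning cytometry.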
The depositor's hits bear a star; ? = inconclusive; / = not tested or not shown; ! = not confirmed by another sample; [ ] = another dose, or the depositor's remark. Rows were chosen to be rich in hits. Some 8.8% of all compounds tested hit in one or more screens of this group. Unless noted, the call rests on the fitted dose curve; in most records, active means well fitted inhibition curve with a large enough effect (not every such curve was filed as active); inconclusive means small, poorly fitted or top-dose-only effect, or another doubt; inactive means no such curve, though single readings can be large or run the other way. Potency means the concentration at half of the fitted maximal effect.

SMILES	HTT cytoprotect	LMNA splice mod	HPGD inh	ALDH1A1 inh	HTT aggregate
NC(=NCCc1ccc(I)cc1)SCCCc1cnc[nH]1	-27%	/	-7%	-2%	/
Oc1c(Cl)c(Cl)c(Cl)c(Cl)c1Cl (tested in a mixture with another compound)	2%[10 µM]	/	/	4%[13.5 µM]	/
O=C(c1cnn2c(C(F)(F)F)cc(-c3ccccc3)nc12)N1CCC2(CC1)OCCO2	2%[10 µM]	-4%	-13%	?	21%
COc1ccc(-n2c(C)nc3cc(C(=O)N4CCC5(CC4)OCCO5)ccc32)cc1	14%[1.9 µM]	-11%	13µM*	?	0%
Cc1[nH]c2ccccc2c1/C=N/O	-5%[0.074 µM]	17%	13µM*	-9%	-1%
COC(=O)[C@H](N)CCCN=C(N)N[N+](=O)[O-]	8%[1.9 µM]	/	/	/	/
OC1(c2ccc(F)cc2)CC2CCC(C1)N2Cc1nnnn1C1CCCCC1 (configuration not stated)	13%[10 µM]	-1%	-6%	0.63µM*	-1%
O=C1NC(=O)N(CCC2=CCCCC2)C(=O)/C1=C/c1cccs1	-7%[10 µM]	/	/	/	-2%[9.22 µM]
CN(C)C(=S)SSC(=S)N(C)C	-309%	?	0.71µM*	0.079µM*	1µM*!
O=P1(Nc2cccnc2)COc2ccccc2OC1	-7%[0.074 µM]	0%	7.1µM*	-5%	10%
Nc1ccccc1O.O.O=C(O)[C@H]1[O][Sb][O][C@H]1C(=O)O	22%[10 µM]	/	-6%	3.2µM*	/
CCC1CN2CCC1CC2C(O)c1ccnc2ccc(OC)cc12 (configuration not stated)	2%	/	?	?	/
O=C1NC(=O)C(=C/C=C/c2coc3ccc(Br)cc3c2=O)C(=O)N1	1%[10 µM]	9%[46 µM]	/	3.2µM*	-1%[9.22 µM]
COc1ccc(CCn2c(O)c(C=NCc3ccc4c(c3)OCO4)c(=O)[nH]c2=O)cc1OC	-22%	4%	-4%	5µM*	8%
Cc1cc([N+](=O)[O-])ccc1N	-4%	/	-9%	?	/
Cn1c(=O)c2c(nc(N/N=C/c3c(O)n(-c4ccccc4)c(=S)[nH]c3=O)n2C)n(C)c1=O	-15%[10 µM]	-10%	-22%	8.9µM*	-2%
C=C(C)[C@]12C[C@@H](C)[C@@]34OC(Cc5ccccc5)(O[C@@H]1[C@@H]3C=C(COC(=O)Cc1cc(I)c(O)c(OC)c1)C[C@]1(O)C(=O)C(C)=C[C@@H]41)O2	-171%	/	-12%	-1%	/
CN(C)c1ccc(C=C2C(=O)NC(=S)NC2=O)cc1[N+](=O)[O-]	-45%	5%[46 µM]	/	11µM*	5%
CN1C(=O)C(=Cc2ccc(N3CCOCC3)o2)C(=O)N(C)C1=O	/	2%	16µM*	6%	9%
CC1=NN(c2ccccc2)C(=O)/C1=C/c1c(O)[nH]c(=S)[nH]c1=O	-19%	1%	20µM*	?	-20%
C=CCN1C[C@@H](C)N([C@H](c2ccc(C(=O)N(CC)CC)cc2)c2cccc(OC)c2)C[C@H]1C	5%[1.9 µM]	/	/	/	/
CCN(CCNc1ccc([N+](=O)[O-])c2cccnc12)S(=O)(=O)c1ccc(Cl)cc1	-10%	6%	-11%	2.8µM*	0%
CC(C)C(CCN1C(=O)c2ccccc2C1=O)c1ccco1 (configuration not stated)	-7%	2%	-16%	22µM*	-7%[1.84 µM]
CCN(CC)c1ccc(/C=C2\C(=O)NC(=O)N(Cc3ccco3)C2=O)cc1	1%[10 µM]	-6%	16µM*	0.5µM*	-11%
C[N+](=O)[O-]	-3%	/	-3%	10%	/
SMILES	HTT cytoprotect	LMNA splice mod	HPGD inh	ALDH1A1 inh	HTT aggregate
CC(C)(C)c1cc(C=C(C#N)C#N)cc(C(C)(C)C)c1O	-76%	?	?	8.9µM*!	/
COc1cc(/C=C2\C(=O)NC(=O)N(c3ccc(C)cc3)C2=O)cc(OC)c1O	16%	/	/	?	4%
Cc1cc(OC(=O)c2ccco2)c2c3c(c(=O)oc2c1)CCC3	-23%	?	/	10µM*	?
CC1=CC(=O)OC2CC3OC4C[C@@H](C)C5OC6CC7O[C@]8(C)C/C=C\C9OC%10CC%11OC(CC(C)CO)CC(O)[C@]%11(C)OC%10CC9OC8C[C@]7(C)O[C@]6(C)CCC5OC4C[C@]3(C)OC12 (some centres not stated)	8%[10 µM]	/	/	2.8µM*	-3%[9.22 µM]
COc1ccc(NC(=O)N2CCC3(CC2)OCCO3)cc1OC	/	-4%	1%	16%	1%
O=C(OC1Cc2c(O)cc(O)cc2OC1c1cc(O)c(O)c(O)c1)c1cc(O)c(O)c(O)c1 (configuration not stated)	/	-18%	14µM*	?	/
COP(=S)(OC)Oc1ccc([N+](=O)[O-])cc1	-3%	?	-6%	20µM*	/
N#CSCC(=O)N1c2ccccc2CCc2ccccc21	20%[10 µM]	?	18µM*	0.79µM*	?
Nc1c2c(nc3sc4c(c13)CCCCC4)CCCC2	-3%[10 µM]	?	-17%	?	?
O=c1c(O)c(-c2ccc(O)c(O)c2)oc2cc(O)cc(O)c12	?	?	20µM*!	13µM*!	-26%
CC1CN=C(Nc2ccccc2)S1 (configuration not stated)	40%[10 µM]	-5%	8.9µM*	-9%	-19%
C=CCN1C(=O)NC(=O)/C(=C/c2cccn2C)C1=O	0%	16%	-23%	4%	11%
COC(=O)C[C@]1(C(=O)OC)CN(C#N)N(c2ccc(Cl)cc2)C12c1ccccc1-c1ccccc12	-97%[10 µM]	?	-26%	-4%	5.6µM*
Cc1ccc(/C=C2/C(=O)NC(=O)N(C)C2=O)cc1	14%[0.074 µM]	-13%	-29%	0%	-3%
COc1ccc(CN2C(=O)NC(=O)/C(=C/c3cc(OC)c(OC)c(OC)c3)C2=O)cc1	-10%[10 µM]	/	/	/	4%[9.22 µM]
Ic1ccccc1CN[C@@H]1C2CCN(CC2)[C@H]1C(c1ccccc1)c1ccccc1	-23%[1.9 µM]	/	/	/	/
C[C@@]12CC[C@H]3[C@H](CCC4=CC(=O)CC[C@H]43)[C@H]1CC[C@H]2OC1(O)C(=O)c2ccccc2C1=O	7%[10 µM]	/	-1%	0.32µM*	/
COc1cc2c(cc1OC)-c1c(OC)c(OC)c(OC)c3ccnc(c13)C2=O	/	?	?	3%	11µM*
CC1CN=C(Nc2ccc(N(C)C)cc2)S1 (configuration not stated)	-18%	6%	/	3%	-13%
CC(C)(O)[C@H]1[C@H]2OC(=O)[C@@H]1[C@]1(O)C[C@H]3O[C@]34C(=O)O[C@H]2[C@]14C (tested in a mixture with another compound)	11%[1.9 µM]	/	/	/	/
